Measurements taken from paper PMC3218832.

Legend:
Assay in all cases: protein binding microarray; high values mean tight binding
Details in all cases: dsDNA, one strand shown
RELARELA (p65 homodimer) = RELARELA (p65 homodimer) (Homo sapiens, UniProt Q04206 1-307)
p50p50 homodimer = p50p50 homodimer (Homo sapiens, UniProt P19838 7-356)
p52p52 homodimer = target: T1, p52p52 homodimer (Homo sapiens, UniProt Q00653 4-332)
T1 sequence: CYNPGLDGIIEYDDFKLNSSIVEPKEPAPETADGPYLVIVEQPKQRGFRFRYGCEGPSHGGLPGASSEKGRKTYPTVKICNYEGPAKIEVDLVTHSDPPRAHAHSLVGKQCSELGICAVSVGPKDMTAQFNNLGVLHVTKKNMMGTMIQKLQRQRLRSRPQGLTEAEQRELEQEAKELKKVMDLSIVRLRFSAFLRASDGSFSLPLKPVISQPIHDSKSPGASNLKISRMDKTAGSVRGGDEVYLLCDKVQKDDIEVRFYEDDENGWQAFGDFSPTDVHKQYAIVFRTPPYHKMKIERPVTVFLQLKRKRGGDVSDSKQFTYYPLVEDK

[1] = target: RELA (p65) subunit of heterodimer;p50 subunit (Homo sapiens;Homo sapiens, UniProt Q04206;P19838 1-307;7-356)
[2] = target: RELA (p65) subunit of heterodimer;p52 subunit (Homo sapiens;Homo sapiens, UniProt Q04206;Q00653 1-307;4-332)
RELB subunit;p50 subunit = RELB subunit;p50 subunit (Homo sapiens;Homo sapiens, UniProt Q01201;P19838 120-401;7-356)
RELB subunit;p52 subunit = target: T2, RELB subunit;p52 subunit (Homo sapiens;Homo sapiens, UniProt Q01201;Q00653 120-401;4-332)
T2 sequence 1: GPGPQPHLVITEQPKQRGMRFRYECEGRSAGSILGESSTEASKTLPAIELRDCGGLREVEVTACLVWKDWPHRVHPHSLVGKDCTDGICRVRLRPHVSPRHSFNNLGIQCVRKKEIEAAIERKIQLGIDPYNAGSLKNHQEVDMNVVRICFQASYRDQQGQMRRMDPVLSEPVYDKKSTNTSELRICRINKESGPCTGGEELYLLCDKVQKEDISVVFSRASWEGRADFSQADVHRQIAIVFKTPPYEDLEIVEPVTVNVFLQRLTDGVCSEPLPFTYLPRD
T2 sequence 2: T1 sequence

[3] = target: C-Rel subunit;p50 subunit (Homo sapiens;Homo sapiens, UniProt Q04864;P19838 1-285;7-356)
[4] = target: T3, C-Rel subunit;p52 subunit (Homo sapiens;Homo sapiens, UniProt Q04864;Q00653 1-285;4-332)
T3 sequence 1: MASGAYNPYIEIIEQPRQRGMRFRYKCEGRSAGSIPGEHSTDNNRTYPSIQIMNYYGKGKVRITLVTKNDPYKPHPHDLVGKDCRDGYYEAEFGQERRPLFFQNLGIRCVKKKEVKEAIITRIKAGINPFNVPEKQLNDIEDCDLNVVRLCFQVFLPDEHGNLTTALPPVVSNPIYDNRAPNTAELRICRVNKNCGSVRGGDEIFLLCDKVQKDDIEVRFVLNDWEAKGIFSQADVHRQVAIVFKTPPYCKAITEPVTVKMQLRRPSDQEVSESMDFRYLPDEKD
T3 sequence 2: T1 sequence

Chain of RELA (p65) subunit of heterodimer;p50 subunit (Q04206 1-307, chain 1 of 2): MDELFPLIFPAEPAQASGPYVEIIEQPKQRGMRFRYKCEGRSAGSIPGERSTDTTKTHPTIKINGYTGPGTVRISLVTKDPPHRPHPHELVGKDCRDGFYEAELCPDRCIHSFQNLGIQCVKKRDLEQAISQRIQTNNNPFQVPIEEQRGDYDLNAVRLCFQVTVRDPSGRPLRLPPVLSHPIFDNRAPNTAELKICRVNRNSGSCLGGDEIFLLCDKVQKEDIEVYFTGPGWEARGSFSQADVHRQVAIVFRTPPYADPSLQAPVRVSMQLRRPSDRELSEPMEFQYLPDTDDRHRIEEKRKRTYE
Chain of RELA (p65) subunit of heterodimer;p50 subunit (P19838 7-356, chain 2 of 2): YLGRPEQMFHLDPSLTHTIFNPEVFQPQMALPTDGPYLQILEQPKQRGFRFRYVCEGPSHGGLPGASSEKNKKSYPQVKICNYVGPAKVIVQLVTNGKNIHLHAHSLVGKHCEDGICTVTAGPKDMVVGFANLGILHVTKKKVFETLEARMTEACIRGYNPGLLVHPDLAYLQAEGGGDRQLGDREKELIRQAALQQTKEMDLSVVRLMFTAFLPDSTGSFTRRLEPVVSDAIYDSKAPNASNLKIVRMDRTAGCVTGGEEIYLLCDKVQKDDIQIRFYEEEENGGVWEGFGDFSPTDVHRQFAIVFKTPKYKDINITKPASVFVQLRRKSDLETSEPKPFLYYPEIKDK
Chain of RELARELA (p65 homodimer) (Q04206 1-307): as the sequence (Q04206 1-307, chain 1 of 2) above
Chain of p50p50 homodimer (P19838 7-356): as the sequence (P19838 7-356, chain 2 of 2) above

Question: AAAATCTTCCC was tested. Which binding signal (RELARELA (p65 homodimer)) did it give?
Answer: 1.32 z-score

Question: What about the binding signal (p50p50 homodimer) of the same sequence?
Answer: 0.807 z-score

Question: What about the binding signal (p52p52 homodimer) of the same sequence?
Answer: 0.256 z-score

Question: What about the binding signal [1] of the same sequence?
Answer: 0.764 z-score

Question: And the binding signal [2]?
Answer: 0.419 z-score

Question: And the binding signal (RELB subunit;p50 subunit)?
Answer: 0.54 z-score

Question: And the binding signal (RELB subunit;p52 subunit)?
Answer: 0.162 z-score

Question: And the binding signal [3]?
Answer: 1.06 z-score

Question: What about the binding signal [4] of the same sequence?
Answer: 0.488 z-score

Question: Which binding signal (RELARELA (p65 homodimer)) does the source give for AGAGGGACCCT here?
Answer: -0.966 z-score

Question: And the binding signal (p50p50 homodimer)?
Answer: -0.326 z-score

Question: What about the binding signal (p52p52 homodimer) of the same sequence?
Answer: 0.216 z-score

Question: And the binding signal [1]?
Answer: -0.688 z-score

Question: And the binding signal [2]?
Answer: -0.129 z-score

Question: And the binding signal (RELB subunit;p50 subunit)?
Answer: -0.226 z-score

Question: What about the binding signal (RELB subunit;p52 subunit) of the same sequence?
Answer: -0.0964 z-score

Question: What about the binding signal [3] of the same sequence?
Answer: -0.803 z-score

Question: And the binding signal [4]?
Answer: -0.355 z-score

Question: What does the source list for CAGAGTGTCCC?
Answer: binding signal (RELARELA (p65 homodimer)): 0.916 z-score; binding signal (p50p50 homodimer): 0.0211 z-score; binding signal (p52p52 homodimer): 0.161 z-score; binding signal [1]: 0.185 z-score; binding signal [2]: 0.144 z-score; binding signal (RELB subunit;p50 subunit): 0.304 z-score; binding signal (RELB subunit;p52 subunit): 0.434 z-score; binding signal [3]: 0.274 z-score; binding signal [4]: 0.221 z-score

Question: How did the binding signal (RELARELA (p65 homodimer)) turn out when CAGGGCTCCCT was run?
Answer: -0.815 z-score

Question: What about the binding signal (p50p50 homodimer) of the same sequence?
Answer: -0.631 z-score

Question: And the binding signal (p52p52 homodimer)?
Answer: -0.475 z-score

Question: And the binding signal [1]?
Answer: -0.698 z-score

Question: And the binding signal [2]?
Answer: -0.717 z-score

Question: What about the binding signal (RELB subunit;p50 subunit) of the same sequence?
Answer: -0.43 z-score

Question: What about the binding signal (RELB subunit;p52 subunit) of the same sequence?
Answer: -0.477 z-score

Question: And the binding signal [3]?
Answer: -0.901 z-score

Question: And the binding signal [4]?
Answer: -0.708 z-score

Question: For GGAGACTTCCC, which binding signal (RELARELA (p65 homodimer)) is on record?
Answer: 1.11 z-score

Question: What about the binding signal (p50p50 homodimer) of the same sequence?
Answer: 0.00445 z-score

Question: And the binding signal (p52p52 homodimer)?
Answer: 0.117 z-score

Question: What about the binding signal [1] of the same sequence?
Answer: 0.505 z-score

Question: And the binding signal [2]?
Answer: 0.17 z-score

Question: And the binding signal (RELB subunit;p50 subunit)?
Answer: -0.132 z-score

Question: And the binding signal (RELB subunit;p52 subunit)?
Answer: -0.125 z-score

Question: And the binding signal [3]?
Answer: 0.335 z-score

Question: What about the binding signal [4] of the same sequence?
Answer: 0.286 z-score

Question: What does the source list for GAATTTACCCT?
Answer: binding signal (RELARELA (p65 homodimer)): 0.959 z-score; binding signal (p50p50 homodimer): 0.984 z-score; binding signal (p52p52 homodimer): 0.839 z-score; binding signal [1]: 0.86 z-score; binding signal [2]: 0.817 z-score; binding signal (RELB subunit;p50 subunit): 0.602 z-score; binding signal (RELB subunit;p52 subunit): 0.504 z-score; binding signal [3]: 0.6 z-score; binding signal [4]: 0.479 z-score

Question: How did the binding signal (RELARELA (p65 homodimer)) turn out when GAAAAGTCCCT was run?
Answer: 1.43 z-score

Question: And the binding signal (p50p50 homodimer)?
Answer: 1.36 z-score

Question: What about the binding signal (p52p52 homodimer) of the same sequence?
Answer: 2.5 z-score

Question: What about the binding signal [1] of the same sequence?
Answer: 2.07 z-score

Question: What about the binding signal [2] of the same sequence?
Answer: 1.79 z-score

Question: And the binding signal (RELB subunit;p50 subunit)?
Answer: 2.67 z-score

Question: And the binding signal (RELB subunit;p52 subunit)?
Answer: 2.22 z-score

Question: And the binding signal [3]?
Answer: 1.59 z-score

Question: And the binding signal [4]?
Answer: 2.16 z-score

Question: Which binding signal (RELARELA (p65 homodimer)) does the source give for AAAAAGGTCCC here?
Answer: 0.243 z-score

Question: And the binding signal (p50p50 homodimer)?
Answer: 0.679 z-score

Question: And the binding signal (p52p52 homodimer)?
Answer: 0.569 z-score

Question: What about the binding signal [1] of the same sequence?
Answer: 0.331 z-score

Question: What about the binding signal [2] of the same sequence?
Answer: 0.184 z-score

Question: What about the binding signal (RELB subunit;p50 subunit) of the same sequence?
Answer: 0.63 z-score

Question: What about the binding signal (RELB subunit;p52 subunit) of the same sequence?
Answer: 0.428 z-score

Question: What about the binding signal [3] of the same sequence?
Answer: 0.216 z-score

Question: What about the binding signal [4] of the same sequence?
Answer: 0.157 z-score
